Assay results published in PubChem BioAssay AID1508600 (Functional Genomics Laboratory (NCATS/FGL), 2020).
Hit rate of the full screen: of about 53,000 sequences, about 3,700 (7%) were called active.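 How the source made its calls: active means gene knockdowns whose robust z-score for IL-1 alpha signal is at least 2 or at most -2, so actives lie on both sides; inactive means the rest.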 The entries come from a sample that favours actives as a whole.

Experiment: Components of the Cytosolic LPS Sensing Pathway: Gene Identification via Genome-wide siRNA Screen;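 further: robust z of the log signal after scaling to non-targeting control siRNA wells of the plate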
Details: RAW264.7 macrophages, IL-1a HTRF, actives lie on both sides, screened at 100 nM (by protocol), cells primed 5 h with Pam3CSK4 first
How it was run: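 Mouse macrophage line RAW264.7 is transfected with siRNA (100 nM final), grown 48h, primed with TLR ligand Pam3CSK4 5 h and given intracellular LipidA 24 h. IL-1a in supernatant is read by HTRF and viability by luminescence.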

Sequence	z-score
GGCUUUUUCCACAUGUGCCTT against Olfr514	-2.29 (active)
GGUGUCUGAUUCUAACAUATT against Catsper4	0.589 (inactive)
CUCUAGUGUUACACUUAUUTT against Tefm	2.83 (active)
GGUGGAAGACAAGAGGAUATT against Sytl5	-0.474 (inactive)
GGAGCCCUUGCUCUUUAACTT against Izumo1r	-2.23 (active)
GCCUGAUAGUGGUGGACAGTT against Tmem45a2	3.29 (active)
GGAAACCUGAUUGCAUAUGTT against Nup37	-0.259 (inactive)
GCUAAGUUUCACCCAAAGGTT against Dennd2c	1.42 (inactive)
GGUUUGCAUAUCUCACCCUTT against Sirt6	-2.38 (active)
GGUGUUUCAUAAGAAGGAATT against 1700010H22Rik	-1.01 (inactive)
AGAGAGAUAUUGUUCAUCATT against Psg22	0.11 (inactive)
GGAGCCUGUCUUUUAUUGATT against Olfr938	0.0765 (inactive)
CGACUACCAACAGUUCAUATT against P2rx6	1.14 (inactive)
CCAUAUUGGCAAUCUCUAGTT against Khdc1a	2.15 (active)
GCACAUAGUGUAUCUAUACTT against Cd86	-1.24 (inactive)
GGAGCGUAGAUAACUUAUCTT against Itprid2	-0.0474 (inactive)
CCAUUCAAUGGUAACUGAATT against Olfr229	-0.382 (inactive)
GACAAGGCUUCAUAAAAAGTT against Qrich1	-0.312 (inactive)
CGUGGUCAGCGAGAGAGAATT against Sohlh1	1.19 (inactive)
GGAAGAUGACAACUUAUCUTT against Abcc8	-0.854 (inactive)
GGAAAUCGAGGUUACAAGUTT against Isy1	-2.64 (active)
CGAAACCAACAGUUAGAAGTT against Cby1	0.71 (inactive)

Sequence	z-score
GCUCAGUGGACAUGCUCUATT against Hpse	-0.502 (inactive)
GGGACAAAAUUAUUCCUCCTT against Med14	-0.977 (inactive)
GGGAAACUUGAACUUUGAUTT against Rsph1	-1.54 (inactive)
GGCCAUCAGUGUGGAAUGUTT against BC004004	-0.19 (inactive)
GCUCAGAAAUCGGCUCAGATT against Ssbp2	-1.66 (inactive)
GCCCUAUCUACGAUGAAAATT against Scamp2	-0.197 (inactive)
GCGGCUAAUUCGUUCUUUCTT against Atp8a1	0.708 (inactive)
GGCUCUGAAUUAACUCCAGTT against Srpk3	-0.654 (inactive)
CGACUGGAAAAAGAUUGGGTT against Ttf1	-0.219 (inactive)
GGUAUUAGUAUGUAUCUUCTT against Olfr135	0.305 (inactive)
GGAGCAUCACUCUUAACAUTT against Krt71	1.58 (inactive)
UGUCAACUGACUGUAGUAATT against Zmynd12	1.66 (inactive)
GGGAAAUGGAGGAUAAUUATT against Zmat1	-0.172 (inactive)
GGUCAGAGAAAUGAUGUCUTT against Osbpl11	-1.77 (inactive)
GGCUGAAGAGGAUCGGUACTT against Atpif1	2.08 (active)
GGGAAACAAAAAGCAGAUATT against Ccdc47	0.325 (inactive)
CCUCUUUCGACAAGAGCUCTT against Atp1a3	0.904 (inactive)
GCCUACAUUCACUCACUCCTT against Olfr1061	-0.016 (inactive)
GGCCAUGAUUGUGUUUCAGTT against Tspan8	1.76 (inactive)
GGACAGUUUAAGGACAACATT against Morn2	0.18 (inactive)
GGACCAUGUGGACUUUAGCTT against Sema7a	-0.522 (inactive)
GGACCUGGAGAAAUUGAAGTT against Nlrp6	1.82 (inactive)

Sequence	z-score
GGAGGUUUUCAUGGUUAUCTT against Nrgn	0.0293 (inactive)
GCUGCAUAGACUCAUGGUUTT against Znrf1	-0.408 (inactive)
GGAGUCAACACACAUCAAGTT against Zfp13	1 (inactive)
GGACAUGGAUGACACUGAUTT against Tsr3	-1.99 (inactive)
GGAAUUUUCUACAUGUGUGTT against Lim2	-2.12 (active)
CGUUUGAAUAAUUCAGAGUTT against Armcx2	-0.152 (inactive)
GGAUGAGUCUUUCUAGUUATT against Nipa1	-0.337 (inactive)
GGUAAUUUGUAAGGAACCCTT against Rpusd2	-0.881 (inactive)
GGUCAUUCGCUUCGAAAAGTT against C1qb	-2.05 (active)
GCUUCGAGUUACAAUGUCATT against Fbxw15	-0.912 (inactive)
CCUUUCCAAACACCUAUAATT against Sox6	-1.2 (inactive)
CGAGUUCAUCAAAAAGGAATT against Kansl1l	0.708 (inactive)
CCUCGAGUUCGGAAACAGATT against Chd8	-1.06 (inactive)
GGAAGUUGAAUACAUUGUCTT against Arntl	0.127 (inactive)
GGGAUAACCAGUGAAUUUATT against Pcdhb15	2.23 (active)
GGUCAGUCAACAUGAACUUTT against Acad9	0.0973 (inactive)
GCGUAUACCAUGCAGAUAUTT against Sigmar1	1.05 (inactive)
GCGAACAUGUGUUUUACGUTT against H4c8	1.14 (inactive)
GCAAGCAAUAGAGGAACCUTT against Rnf38	0.0643 (inactive)
GGUCACCUUAACCGAGAAGTT against Phkg1	0.19 (inactive)
GGUGUGUUCAGGAGUUGAUTT against Col12a1	0.505 (inactive)
GGAGCUUCUAGACUGUACCTT against Lrmp	2.03 (active)

Sequence	z-score
GGUUGCUCAGAUUCAGAAUTT against Isy1	-1.53 (inactive)
CCACCUCCUCUCGAUACAATT against Zfp36	0.993 (inactive)
CGCUGUGCUGAGCUUACUUTT against D17H6S53E	-2.36 (active)
GGUGGAUGAAGAGUAUAAGTT against Phka2	0.338 (inactive)
GGAUUUUGACAGUCUGUGUTT against Endou	-0.438 (inactive)
GGUGAAGAGCUUCUUGAUCTT against Zfyve27	-0.362 (inactive)
GGUGAGAUGGUUCAACAUGTT against Olfr77	1.7 (inactive)
GGUGGAAUAUAUUGAGUAUTT against Fam199x	0.251 (inactive)
GCAAUUUGAGCAGUAUGUATT against Cpsf7	-2.85 (active)
GGGAAGGGAUCCUAUAUUUTT against Lsm12	0.158 (inactive)
CCUCUGCUUUGUUACUUCCTT against Olfr1431	-0.287 (inactive)
GGUAGAGAAUUGAAACCUATT against Klhdc10	-0.776 (inactive)
GGAAUUUUCUUCAUUUGGATT against Pabpc5	-0.878 (inactive)
GGCCGGUUAGCUAAUCAGATT against Armc10	2.03 (active)
GGGCUAUGUAUUGUAAAUGTT against Nxf1	-2.79 (active)
GGGUGCUGAACAGUCACAATT against Rab12	0.717 (inactive)
GGAAGAAGACACAAAAAAUTT against Rcan3	3.53 (active)
CCUAUGAGGAGGUACUAAATT against Itih1	-0.0512 (inactive)
GGUAUUGAGUGAUAACUACTT against Klhdc7a	1.29 (inactive)
GGACCAAGAGGACAUUACCTT against Tbl3	-0.971 (inactive)
GGAUGAAGAUGAAAAGGAATT against Ube3a	-0.519 (inactive)
GGACAUCAAGAAGGACAAATT against Ppp2r5d	0.874 (inactive)

Sequence	z-score
CCAUUGCAUAUUUAGUAGCTT against Sox11	-0.765 (inactive)
CGAUCGAUAAAUGUAAUGATT against Heatr5a	-0.0662 (inactive)
GGAACUUCCUGUUCAGAAATT against Eci3	0.881 (inactive)
GGGAAACAAAUUGUUUGCATT against Dnaaf4	-0.461 (inactive)
GGGUUGACCACUAUUUCUGTT against Olfr1338	-1.06 (inactive)
GGUGGAGAAGCAGAUGCUUTT against Nek2	2.25 (active)
GGAUGAUCAUUCUAGCUGUTT against Hormad1	0.836 (inactive)
GAGUAUCAUUUCCUGUUUUTT against Olfr389	-0.395 (inactive)
GGAUUAAUGUUUCCUGACUTT against Mturn	0.704 (inactive)
GGUCAUCCUUUUUCAGUACTT against Lhx6	2.28 (active)
GGGUUAUGGUAGAUUAUCUTT against Tor4a	-0.376 (inactive)
GGCUCUUUGUUCAGUUUUUTT against Fxyd3	2.52 (active)
CGGACAAGAUAAAGUGUGUTT against Lypd9	-1.07 (inactive)
GCUGUGAAAACGCAGUUACTT against Ccser2	1.77 (inactive)
CCGGAUGGGAAUCGCUAAATT against Slc22a13b	2.17 (active)
GGGACACACCAUCAAAAGGTT against Kank4	-2.32 (active)
GGAUGAAAUCGCCAUAUGUTT against Snrnp48	-1.89 (inactive)
CCCUCAAAACCUAUGCCUUTT against Ugt1a2	0.715 (inactive)
GGACCAGUUUAUCCAGCACTT against Mc3r	-0.699 (inactive)
GGAUGAAAGUUGUAUGUAUTT against Ctsk	-0.606 (inactive)
